Where a name gives a salt, the structure may show the parent alone. In all, about 1,500 compounds were measured (“Excess HSA synergy score (sum over dose matrix of excess over highest single agent)”: median about 43, lowest 2% from about -900 on). This excerpt belongs to a sample that is enriched for the lowest values.
Tested on: PEO-1
Assay: Excess HSA synergy score (sum over dose matrix of excess over highest single agent) (score (summed % response)); higher = less synergy / more antagonism (negative = synergy)
Details: 72 h, read-out: viability/apoptosis luminescence (CellTiter-Glo or Caspase3-Glo / not stated per table)
[1] = matrix design: 6x6, 5-fold dilutions (primary screen)
[2] = matrix design: 10x10, 9-step dilutions (confirmatory)

SMILES: O=C(N[C@@H](c1ccccc1)[C@@H]1CCCCN1)c1cccc(C(F)(F)F)c1Cl + CC[C@H](NC(=O)[C@H](C)NC)C(=O)N1C[C@@H](O)C[C@H]1Cc1c(-c2[nH]c3cc(F)ccc3c2C[C@@H]2C[C@H](O)CN2C(=O)[C@H](CC)NC(=O)[C@H](C)NC)[nH]c2cc(F)ccc12 [Birinapant]
- Excess HSA synergy score [1]: 61.9

SMILES: CCc1c2c(nc3ccc(O)cc13)-c1cc3c(c(=O)n1C2)COC(=O)[C@]3(O)CC + CC[C@H](NC(=O)[C@H](C)NC)C(=O)N1C[C@@H](O)C[C@H]1Cc1c(-c2[nH]c3cc(F)ccc3c2C[C@@H]2C[C@H](O)CN2C(=O)[C@H](CC)NC(=O)[C@H](C)NC)[nH]c2cc(F)ccc12 [Birinapant]
- Excess HSA synergy score [1]: 0.514

SMILES: COc1cccc2c1C(=O)c1c(O)c3c(c(O)c1C2=O)C[C@@](O)(C(=O)CO)C[C@@H]3O[C@H]1C[C@H](N)[C@@H](O)[C@H](C)O1 [Epirubicin hydrochloride] + CC[C@H](NC(=O)[C@H](C)NC)C(=O)N1C[C@@H](O)C[C@H]1Cc1c(-c2[nH]c3cc(F)ccc3c2C[C@@H]2C[C@H](O)CN2C(=O)[C@H](CC)NC(=O)[C@H](C)NC)[nH]c2cc(F)ccc12 [Birinapant]
- Excess HSA synergy score [1]: -93.1

SMILES: CC[C@@]1(O)C[C@H](O[C@H]2C[C@H](N(C)C)[C@H](O[C@H]3C[C@H](O)[C@H](O[C@H]4CCC(=O)[C@H](C)O4)[C@H](C)O3)[C@H](C)O2)c2c(cc3c(c2O)C(=O)c2c(O)cccc2C3=O)[C@H]1C(=O)OC [Aclarubicin] + CC[C@H](NC(=O)[C@H](C)NC)C(=O)N1C[C@@H](O)C[C@H]1Cc1c(-c2[nH]c3cc(F)ccc3c2C[C@@H]2C[C@H](O)CN2C(=O)[C@H](CC)NC(=O)[C@H](C)NC)[nH]c2cc(F)ccc12 [Birinapant]
- Excess HSA synergy score [1]: -147
- Excess HSA synergy score [2]: -1130

SMILES: CCCCCN(CCC12CC3CC(CC(C3)C1)C2)C(=O)NCCCc1ccncc1 + CC[C@H](NC(=O)[C@H](C)NC)C(=O)N1C[C@@H](O)C[C@H]1Cc1c(-c2[nH]c3cc(F)ccc3c2C[C@@H]2C[C@H](O)CN2C(=O)[C@H](CC)NC(=O)[C@H](C)NC)[nH]c2cc(F)ccc12 [Birinapant]
- Excess HSA synergy score [1]: 297

SMILES: CCc1cc(-c2n[nH]c(C)c2-c2ccc3c(c2)OCCO3)c(O)cc1O + CC[C@H](NC(=O)[C@H](C)NC)C(=O)N1C[C@@H](O)C[C@H]1Cc1c(-c2[nH]c3cc(F)ccc3c2C[C@@H]2C[C@H](O)CN2C(=O)[C@H](CC)NC(=O)[C@H](C)NC)[nH]c2cc(F)ccc12 [Birinapant]
- Excess HSA synergy score [1]: 405

SMILES: O=C(C1CC1)N1CC[C@@H](Cn2c(-c3ccc(-c4ccc5occc5c4)cc3)nc3cnccc32)C1 + CC[C@H](NC(=O)[C@H](C)NC)C(=O)N1C[C@@H](O)C[C@H]1Cc1c(-c2[nH]c3cc(F)ccc3c2C[C@@H]2C[C@H](O)CN2C(=O)[C@H](CC)NC(=O)[C@H](C)NC)[nH]c2cc(F)ccc12 [Birinapant]
- Excess HSA synergy score [1]: 117

SMILES: CC[C@@]1(O)C(=O)OCc2c1cc1n(c2=O)Cc2cc3cc(O)ccc3nc2-1 [10-hydroxycamptothecin] + CC[C@H](NC(=O)[C@H](C)NC)C(=O)N1C[C@@H](O)C[C@H]1Cc1c(-c2[nH]c3cc(F)ccc3c2C[C@@H]2C[C@H](O)CN2C(=O)[C@H](CC)NC(=O)[C@H](C)NC)[nH]c2cc(F)ccc12 [Birinapant]
- Excess HSA synergy score [1]: -38.5

SMILES: CC1(C)O[C@H]2CC(=O)OC[C@]23[C@H]2CC[C@@]4(C)[C@H](c5ccoc5)OC(=O)[C@H]5O[C@]54[C@]2(C)C(=O)C[C@@H]13 [Limonin] + CC[C@H](NC(=O)[C@H](C)NC)C(=O)N1C[C@@H](O)C[C@H]1Cc1c(-c2[nH]c3cc(F)ccc3c2C[C@@H]2C[C@H](O)CN2C(=O)[C@H](CC)NC(=O)[C@H](C)NC)[nH]c2cc(F)ccc12 [Birinapant]
- Excess HSA synergy score [1]: 15.5

SMILES: Cn1cc(/C=C/C(=O)c2cccc(F)c2)cc1/C=C/C(=O)NO + CC[C@H](NC(=O)[C@H](C)NC)C(=O)N1C[C@@H](O)C[C@H]1Cc1c(-c2[nH]c3cc(F)ccc3c2C[C@@H]2C[C@H](O)CN2C(=O)[C@H](CC)NC(=O)[C@H](C)NC)[nH]c2cc(F)ccc12 [Birinapant]
- Excess HSA synergy score [1]: 132

SMILES: CC[C@@]1(O)C(=O)OCc2c1cc1n(c2=O)Cc2cc3c(CN(C)C)c(O)ccc3nc2-1 [Topotecan hydrochloride] + CC[C@H](NC(=O)[C@H](C)NC)C(=O)N1C[C@@H](O)C[C@H]1Cc1c(-c2[nH]c3cc(F)ccc3c2C[C@@H]2C[C@H](O)CN2C(=O)[C@H](CC)NC(=O)[C@H](C)NC)[nH]c2cc(F)ccc12 [Birinapant]
- Excess HSA synergy score [1]: -166
- Excess HSA synergy score [2]: -963

SMILES: COC1=C2C[C@@H](C)C[C@H](OC)[C@H](O)[C@@H](C)/C=C(\C)[C@H](OC(N)=O)[C@@H](OC)/C=C\C=C(/C)C(=O)NC(=CC1=O)C2=O [Geldanamycin] + CC[C@H](NC(=O)[C@H](C)NC)C(=O)N1C[C@@H](O)C[C@H]1Cc1c(-c2[nH]c3cc(F)ccc3c2C[C@@H]2C[C@H](O)CN2C(=O)[C@H](CC)NC(=O)[C@H](C)NC)[nH]c2cc(F)ccc12 [Birinapant]
- Excess HSA synergy score [1]: 115
- Excess HSA synergy score [2]: -710

SMILES: COc1cccc2c1C(=O)c1c(O)c3c(c(O)c1C2=O)C[C@@](O)(C(=O)CO)C[C@@H]3O[C@H]1C[C@H](N)[C@H](O)[C@H](C)O1 [Doxorubicin] + CC[C@H](NC(=O)[C@H](C)NC)C(=O)N1C[C@@H](O)C[C@H]1Cc1c(-c2[nH]c3cc(F)ccc3c2C[C@@H]2C[C@H](O)CN2C(=O)[C@H](CC)NC(=O)[C@H](C)NC)[nH]c2cc(F)ccc12 [Birinapant]
- Excess HSA synergy score [1]: -136

SMILES: Cc1c[nH]c(/C=C2\C(=O)Nc3ccccc32)c1CCC(=O)O + CC[C@H](NC(=O)[C@H](C)NC)C(=O)N1C[C@@H](O)C[C@H]1Cc1c(-c2[nH]c3cc(F)ccc3c2C[C@@H]2C[C@H](O)CN2C(=O)[C@H](CC)NC(=O)[C@H](C)NC)[nH]c2cc(F)ccc12 [Birinapant]
- Excess HSA synergy score [1]: 54.2

SMILES: CCc1cc2c(cc1N1CCC(N3CCOCC3)CC1)C(C)(C)c1[nH]c3cc(C#N)ccc3c1C2=O + CC[C@H](NC(=O)[C@H](C)NC)C(=O)N1C[C@@H](O)C[C@H]1Cc1c(-c2[nH]c3cc(F)ccc3c2C[C@@H]2C[C@H](O)CN2C(=O)[C@H](CC)NC(=O)[C@H](C)NC)[nH]c2cc(F)ccc12 [Birinapant]
- Excess HSA synergy score [1]: 183
